Viability and Her2 level data for 40 compounds are collected here from PubChem BioAssay.

SMILES strings stand for the structures. Activity calls are given as the source filed them.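 The calls were made as follows: active = Her2 level under about 52% in both replicate screens, with viability over 70% of control (limit read from the data); inconclusive = Her2 under the limit in one screen only, or viability under 70%; inactive = Her2 level above the set limit.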

Test system in one experiment: not listed separately
In words: Her2 expression decrease, cell viability multiplex – SKBR3 breast tumor cells, AlphaScreen, ATP viability, primary screen (AID 461).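 As to Her2 level: lower value means less Her2 protein in the cells.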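 As to Viability: percent of carrier control wells set as 100% viability.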 The conditions noted are these: SKBR3 Her2 protein level, 18-24 h, measured here: SKBR3 viability, ATP luminescence, at 10 µM. For orientation: Bead proximity is the source of the signal in Alpha formats.
In the case of `CCOC(=O)C1CCN(c2c(NC3CCCCCCC3)c(=O)c2=O)CC1`, the viability (in general, a read-out of living cells in per cent, often relative to untreated cells) worked out at 90%.

Take `Cc1nc(NC2=NCN(CCN3CCOCC3)CN2)nc2c(C)cccc12`: the viability came out at 114%.

In the case of `CCN(CC)C(=O)c1sc2nc(-c3cccs3)cc(-c3cccs3)c2c1N`, the viability came out at 102%.

On to `O=C(O)C1CCCN1c1ncnc2c1oc1ccccc12` (stereo not given), for which the viability was found to be 101%.

As to `CCOc1cccc(Oc2ccc(C(F)(F)F)cn2)c1`, the viability was 99%.

Turning to `CCOC(=O)N1CCN(Cc2ccccc2F)CC1`, the viability is 102%.

Take `CCCS(=O)(=O)C(=C1Nc2ccccc2N1)S(=O)(=O)CCC`: the viability came out at 105%.

On to `O=C(NCCSCc1ccco1)Nc1cccc(Cl)c1`, for which the viability is 83.5%.

As to `O=C1C2C3C=CC(C3=C3CCCCC3)C2C(=O)N1c1ccccc1` (stereo not given), the viability was 131%.

With `OC1(c2cccc(C(F)(F)F)c2)CCNCC1`, the viability stood at 110%.

Consider `CCOc1ccc2[nH]cc(C(=O)N3CCN(CC)CC3)c(=O)c2c1`, for which the viability is 98%.

Take `O=C(NC1CCCCCC1)C1CCCN(S(=O)(=O)c2cccs2)C1` (stereo not given): the viability stood at 90%.

With `O=C(CSc1nnnn1C1CCCC1)N1CCN(C(=O)c2ccco2)CC1`, the viability turned out to be 82%.

`O=S(=O)(c1ccc(S(=O)(=O)N(Cc2ccco2)Cc2ccccc2Cl)cc1)N1CCCC1`: the viability is 96%.

In the case of `CN(C)S(=O)(=O)c1ccc(S(=O)(=O)N(Cc2ccco2)Cc2ccccc2Cl)cc1`, the viability is 93%.

On to `O=C(Nc1cccc2ncccc12)c1ccc2c(c1)OCCO2`, for which the viability turned out to be 84%.

Take `Cc1cc(C)n(C(=O)CCCCCC(=O)n2nc(C)cc2C)n1`: the viability amounted to 116%.

In the case of `O=c1c[n+]([O-])c2ccccc2n1OCc1ccccn1`, the viability stood at 94%.

Consider `O=C(CN(c1ccccc1)S(=O)(=O)c1ccccc1)N1CCN(Cc2ccc3c(c2)OCO3)CC1`, for which the viability was 104%.

Turning to `N#CC(C(=O)Nc1ccc(Cl)c(Cl)c1)=C1Nc2ccccc2N1`, the viability was determined as 90.5%.

With `CCCc1cc(=O)n2[nH]cnc2n1`, the viability stood at 104%.

Take `COc1ccc(-c2noc(-c3ccccc3C(=O)Nc3cccnc3)n2)cc1`: the viability came out at 109%.

Take `COc1ccccc1-n1c(SCC(=O)Nc2ccc3c(c2)OCO3)nc2c(c1=O)SCC2`: the viability came to 82.5%.

Turning to `N#CC1=C(N)N(c2ccccc2)C(c2ccco2)C1(C#N)C#N` (stereo not given), the viability was 95.5%.

On to `O=C(N1CCN(c2ccccc2F)CC1)C12CC3CC(CC(C3)C1)C2`, for which the viability stood at 88.5%.

Turning to `COc1ccc(C2C(C(C)=O)=C(O)C(=O)N2C)c(OC)c1` (stereo not given), the viability came out at 102%.

As for `O=C(CN1C(=O)CCSc2ccccc21)Nc1ccc2c(c1)OCO2`, the viability was 124%.

For the compound `COc1cccc(C(=O)Nc2ccc(NC(C)=O)cn2)c1`, the viability was 98%.

For the compound `COC(=O)c1cc(Oc2ccc(C(=O)OC)cc2N)cc(C(=O)OC)c1`, the viability came to 95%.

Turning to `CCOC(=O)c1sc2nc(SCC#N)n(CCCN3CCCC3=O)c(=O)c2c1C`, the viability came out at 80.5%.

As for `Nc1c(C(=O)NCc2ccco2)nnn1Cc1ccccc1`, the viability is 85.5%.

As for `Cc1ccc(N2C(N)=NC(N)=NC23CCCC3)c(C)c1`, the viability worked out at 98.5%.

For `CCCCc1ccc(NC(=O)COCC)cc1`, the viability was found to be 110%.

`Cc1ccc2nc(SC(C)C(=O)N3CCCC3)[nH]c2c1` (stereo not given): the viability came out at 87.5%.

As to `CN(C)c1cccc(C(=O)OCC(=O)NCc2ccco2)c1`, the viability stood at 102%.

Take `CCN(CC)CCOC(=O)c1cccc(OC)c1`: the viability amounted to 115%.

Take `COc1ccc(NC(=O)CCNC(=O)Cn2ccc3ccccc3c2=O)c(OC)c1`: the viability stood at 101%.

In the case of `COc1ccc(CCNc2oc(-c3ccccc3OC)nc2C#N)cc1`, the viability turned out to be 88%.

Consider `Fc1ccc(-c2cnc[nH]2)cc1`, for which the viability was determined as 98.5%.

For `Cc1cc(NC(=O)CSc2nnc(C3CC3)n2C)no1`, the viability turned out to be 91%.

The next experiment deals with Receptor tyrosine-protein kinase erbB-2 (Homo sapiens) (UniProt P04626). The description is as above. To be noted: 18-24 h, at 10 µM, stronger effect = lower value.
Sequence of Receptor tyrosine-protein kinase erbB-2 (Homo sapiens) (P04626 whole entry, looked up): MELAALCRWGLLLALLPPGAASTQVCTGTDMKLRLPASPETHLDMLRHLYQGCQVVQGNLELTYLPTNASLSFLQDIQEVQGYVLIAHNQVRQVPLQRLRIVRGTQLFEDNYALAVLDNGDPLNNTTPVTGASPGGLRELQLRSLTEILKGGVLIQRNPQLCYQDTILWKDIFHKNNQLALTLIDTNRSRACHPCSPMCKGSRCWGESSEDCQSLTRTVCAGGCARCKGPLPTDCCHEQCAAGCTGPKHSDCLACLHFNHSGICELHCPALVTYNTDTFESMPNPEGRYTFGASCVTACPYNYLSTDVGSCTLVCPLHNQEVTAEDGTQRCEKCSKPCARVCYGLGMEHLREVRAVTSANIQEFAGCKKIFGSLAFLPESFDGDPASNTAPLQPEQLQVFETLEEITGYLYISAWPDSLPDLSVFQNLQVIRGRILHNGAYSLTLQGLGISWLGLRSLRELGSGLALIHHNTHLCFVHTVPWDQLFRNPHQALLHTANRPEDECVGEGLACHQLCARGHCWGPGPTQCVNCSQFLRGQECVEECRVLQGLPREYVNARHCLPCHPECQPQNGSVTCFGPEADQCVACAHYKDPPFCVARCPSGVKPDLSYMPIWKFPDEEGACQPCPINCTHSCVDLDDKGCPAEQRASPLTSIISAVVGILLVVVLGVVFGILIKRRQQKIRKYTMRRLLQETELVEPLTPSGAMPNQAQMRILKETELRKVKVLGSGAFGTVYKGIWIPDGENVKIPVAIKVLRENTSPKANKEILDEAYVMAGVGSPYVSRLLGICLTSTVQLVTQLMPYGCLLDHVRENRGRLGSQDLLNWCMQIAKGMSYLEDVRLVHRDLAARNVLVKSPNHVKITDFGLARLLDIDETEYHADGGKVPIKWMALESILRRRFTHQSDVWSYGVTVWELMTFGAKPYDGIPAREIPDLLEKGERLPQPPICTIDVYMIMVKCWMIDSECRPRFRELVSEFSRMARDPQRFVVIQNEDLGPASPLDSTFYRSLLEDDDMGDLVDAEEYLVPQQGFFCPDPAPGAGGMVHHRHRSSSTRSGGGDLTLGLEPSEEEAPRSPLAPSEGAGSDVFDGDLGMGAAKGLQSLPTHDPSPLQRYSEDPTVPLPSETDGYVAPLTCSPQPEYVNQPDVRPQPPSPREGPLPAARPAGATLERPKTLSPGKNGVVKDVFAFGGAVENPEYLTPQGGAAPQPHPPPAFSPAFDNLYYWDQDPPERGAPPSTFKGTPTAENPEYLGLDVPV
Take `CCOC(=O)C1CCN(c2c(NC3CCCCCCC3)c(=O)c2=O)CC1`: the Her2 level was 112% (inactive).

In the case of `Cc1nc(NC2=NCN(CCN3CCOCC3)CN2)nc2c(C)cccc12`, the Her2 level is 91.5% (inactive).

`CCN(CC)C(=O)c1sc2nc(-c3cccs3)cc(-c3cccs3)c2c1N`: the Her2 level was 88.5% (inactive).

Consider `O=C(O)C1CCCN1c1ncnc2c1oc1ccccc12` (stereo not given), for which the Her2 level was 92% (inactive).

Take `CCOc1cccc(Oc2ccc(C(F)(F)F)cn2)c1`: the Her2 level is 93.5% (inactive).

Regarding `CCOC(=O)N1CCN(Cc2ccccc2F)CC1`, the Her2 level is 81% (inactive).

With `CCCS(=O)(=O)C(=C1Nc2ccccc2N1)S(=O)(=O)CCC`, the Her2 level is 97.5% (inactive).

`O=C(NCCSCc1ccco1)Nc1cccc(Cl)c1`: the Her2 level was 95% (inactive).

For the compound `O=C1C2C3C=CC(C3=C3CCCCC3)C2C(=O)N1c1ccccc1` (stereo not given), the Her2 level was 89.5% (inactive).

For `OC1(c2cccc(C(F)(F)F)c2)CCNCC1`, the Her2 level is 91% (inactive).

Regarding `CCOc1ccc2[nH]cc(C(=O)N3CCN(CC)CC3)c(=O)c2c1`, the Her2 level was 104% (inactive).

For the compound `O=C(NC1CCCCCC1)C1CCCN(S(=O)(=O)c2cccs2)C1` (stereo not given), the Her2 level was 118% (inactive).

On to `O=C(CSc1nnnn1C1CCCC1)N1CCN(C(=O)c2ccco2)CC1`, for which the Her2 level was 89.5% (inactive).

Consider `O=S(=O)(c1ccc(S(=O)(=O)N(Cc2ccco2)Cc2ccccc2Cl)cc1)N1CCCC1`, for which the Her2 level is 74.5% (inactive).

As for `CN(C)S(=O)(=O)c1ccc(S(=O)(=O)N(Cc2ccco2)Cc2ccccc2Cl)cc1`, the Her2 level was 93% (inactive).

As to `O=C(Nc1cccc2ncccc12)c1ccc2c(c1)OCCO2`, the Her2 level is 104% (inactive).

Take `Cc1cc(C)n(C(=O)CCCCCC(=O)n2nc(C)cc2C)n1`: the Her2 level is 86.5% (inactive).

As for `O=c1c[n+]([O-])c2ccccc2n1OCc1ccccn1`, the Her2 level is 89.5% (inactive).

For `O=C(CN(c1ccccc1)S(=O)(=O)c1ccccc1)N1CCN(Cc2ccc3c(c2)OCO3)CC1`, the Her2 level was 73% (inactive).

Turning to `N#CC(C(=O)Nc1ccc(Cl)c(Cl)c1)=C1Nc2ccccc2N1`, the Her2 level is 72.5% (inactive).

For the compound `CCCc1cc(=O)n2[nH]cnc2n1`, the Her2 level is 102% (inactive).

Turning to `COc1ccc(-c2noc(-c3ccccc3C(=O)Nc3cccnc3)n2)cc1`, the Her2 level was 98.5% (inactive).

For `COc1ccccc1-n1c(SCC(=O)Nc2ccc3c(c2)OCO3)nc2c(c1=O)SCC2`, the Her2 level was 112% (inactive).

Consider `N#CC1=C(N)N(c2ccccc2)C(c2ccco2)C1(C#N)C#N` (stereo not given), for which the Her2 level is 99.5% (inactive).

For the compound `O=C(N1CCN(c2ccccc2F)CC1)C12CC3CC(CC(C3)C1)C2`, the Her2 level was 87.5% (inactive).

For `COc1ccc(C2C(C(C)=O)=C(O)C(=O)N2C)c(OC)c1` (stereo not given), the Her2 level is 104% (inactive).

Take `O=C(CN1C(=O)CCSc2ccccc21)Nc1ccc2c(c1)OCO2`: the Her2 level was 85.5% (inactive).

In the case of `COc1cccc(C(=O)Nc2ccc(NC(C)=O)cn2)c1`, the Her2 level was 76% (inactive).

Consider `COC(=O)c1cc(Oc2ccc(C(=O)OC)cc2N)cc(C(=O)OC)c1`, for which the Her2 level was 100% (inactive).

With `CCOC(=O)c1sc2nc(SCC#N)n(CCCN3CCCC3=O)c(=O)c2c1C`, the Her2 level was 73% (inactive).

Regarding `Nc1c(C(=O)NCc2ccco2)nnn1Cc1ccccc1`, the Her2 level is 102% (inactive).

As to `Cc1ccc(N2C(N)=NC(N)=NC23CCCC3)c(C)c1`, the Her2 level was 95% (inactive).

Consider `CCCCc1ccc(NC(=O)COCC)cc1`, for which the Her2 level is 94% (inactive).

In the case of `Cc1ccc2nc(SC(C)C(=O)N3CCCC3)[nH]c2c1` (stereo not given), the Her2 level is 108% (inactive).

`CN(C)c1cccc(C(=O)OCC(=O)NCc2ccco2)c1`: the Her2 level is 86.5% (inactive).

For the compound `CCN(CC)CCOC(=O)c1cccc(OC)c1`, the Her2 level is 105% (inactive).

With `COc1ccc(NC(=O)CCNC(=O)Cn2ccc3ccccc3c2=O)c(OC)c1`, the Her2 level was 91% (inactive).

As to `COc1ccc(CCNc2oc(-c3ccccc3OC)nc2C#N)cc1`, the Her2 level is 106% (inactive).

For `Fc1ccc(-c2cnc[nH]2)cc1`, the Her2 level was 99.5% (inactive).

`Cc1cc(NC(=O)CSc2nnc(C3CC3)n2C)no1`: the Her2 level was 80% (inactive).
